From PubChem BioAssay AID2314 (National Center for Advancing Translational Sciences (NCATS), 2010)
In all, about 300,000 compounds went through this assay and about 37,000 (12%) were called active. Cut-off read from the data, not from the text of the source: active = max response mostly above about 13% (no sharp cut-off); inactive = mostly below about 14%. The sample as a whole holds a higher share of actives than the screen did.

Experiment: Cycloheximide Counterscreen for Small Molecule Inhibitors of Shiga Toxin; note: read at 38.3 µM for the half of the compounds with a filed dose; 0% is about no effect
Conditions: cell reporter, cycloheximide protein synthesis inhibition counterscreen; hits give high values

Structure (SMILES) | max response
COC(=O)c1ccc(Oc2nc(NC(C)C)nc(SC)n2)cc1 | 9.19% (active)
CS(=O)(=O)N1CCN(c2cccc(Cl)n2)CC1 | -1.63% (inactive)
CC1CC(C)CN(CCOc2cccc3ccccc23)C1 (stereo not given) | -3.88% (inactive)
COc1ccc(CNC(=O)[C@H](Cc2c[nH]c3ccccc23)NC(C)=O)cc1OC | -3.86% (inactive)
O=C(COc1cc(Cl)c(Cl)cc1Cl)NC(=O)NC1CCCC1 | -3.88% (inactive)
Cc1cc(/C=C2\SC(=O)N(C)C2=O)c(C)n1-c1cccc(C(=O)O)c1 | 10.2% (inactive)
COC(=O)COc1ccc2c(=O)c(Oc3ccccc3Br)coc2c1 | 1.67% (inactive)
O=S(=O)(c1ccc(F)cc1)n1ccc(-c2cnc(-c3ccccc3)s2)n1 | 1.13% (inactive)
O=S(=O)(Nc1ccccc1Br)c1cccs1 | -5.92% (inactive)
COc1ccc(/C=C/C(=O)Nc2ccc(C34CC5CC(CC(O)(C5)C3)C4)cc2)cc1OC | 36.8% (active)
O=C(O)/C(=C/c1cccnc1)NC(=O)c1ccccc1 | 0.766% (inactive)
CCOc1cc(C)ccc1OCc1nnc(SCC(=O)Nc2cccc(C(=O)O)c2)n1-c1ccccc1 | 3.69% (inactive)
CCOC(=O)c1ccccc1NC(=O)CC1Nc2ccccc2NC1=O (stereo not given) | -6.08% (inactive)
NS(=O)(=O)c1ccc(NC(=S)Nc2ccc(Br)c(Cl)c2)cc1 | -1.56% (inactive)
CN(C)c1ccc(-n2cccc2/C=N/n2cnnc2)cc1 | 36.3% (active)
Cc1ccc(F)c(NC(=O)CCOc2ccccc2C)c1 | 6.62% (inactive)
COc1ccc(S(=O)(=O)N(C)CC(=O)N2CCCC2)cc1 | -3.08% (inactive)
S=c1[nH]ccn1-c1ccc(Cl)cc1 | -4.55% (inactive)
O=C(NNS(=O)(=O)c1ccccc1C(F)(F)F)c1cc2ncc(C(F)(F)F)cc2s1 | -2.52% (inactive)
CN1CCN(Cc2nc3cc(NC(=O)COc4ccc([N+](=O)[O-])cc4)ccc3n2C)CC1 | -3.77% (inactive)
COc1ccc(NC(=O)COC(=O)c2ccc(NS(=O)(=O)/C=C/c3ccccc3)cc2)cc1 | 0.764% (inactive)
COc1ccc(S(=O)(=O)N(CC(=O)NCc2ccco2)c2ccc(F)cc2)cc1 | -2.34% (inactive)
CCOC(=O)c1csc(NC(=O)c2ccc(S(=O)(=O)N3CCCC3)cc2)n1 | -1.54% (inactive)
CCOc1ccc(CCNC(=O)C(CC)n2nc(C)n3c(cc4sccc43)c2=O)cc1OCC (stereo not given) | -1.8% (inactive)
COc1ccc(S(=O)(=O)N2CCCC(C(=O)Nc3ccc(NC(=O)c4ccccn4)cc3)C2)cc1 (stereo not given) | 40.2% (active)

Structure (SMILES) | max response
O=C(C1CC1)N1N=C(c2ccc(Br)cc2)CC1(O)C(F)(F)F (stereo not given) | -6.68% (inactive)
Cc1cccc(NC(=O)c2ccccc2NC(=O)C(C)(C)C)n1 | -4.22% (inactive)
COc1ccc(NC(=O)C2CCC(CNC(=O)[C@@H]3Cc4ccccc4CN3)CC2)cc1 (stereo not given in full) | 15.5% (inactive)
Cc1ccc(C2CC2C(=O)NN)cc1 (stereo not given) | 4.7% (inactive)
C/C(=N\NC(=S)Nc1ccc(C)cc1)c1cc2ccccc2o1 | 20.6% (active)
CNC(=O)CN1C(=O)NC(c2ccccc2)(c2ccccc2)C1=O | -2.25% (inactive)
O=C(Nc1cccc2cccnc12)C(F)(F)F | -1.21% (inactive)
Oc1ccc(Cl)cc1C1C=C(c2ccc3c(c2)OCO3)NC(c2ccc(F)c(Br)c2)N1 (stereo not given) | 50.7% (active)
CC(C)C(=O)Nc1c(O)c2ccccc2[nH]c1=O | -0.723% (inactive)
CCNc1nc(NCC)nc(N/N=C/c2ccc(O)c(OC)c2)n1 | 7.49% (inactive)
COc1ccc(-n2nnnc2-c2nc3ccccc3s2)cc1 | 40.1% (active)
COc1ccc(S(=O)(=O)NCC(=O)NCc2cc(=O)n(C)c(=O)n2C)cc1F | -6.78% (inactive)
COc1cccc(C2CC(c3ccccc3)=NN2S(=O)(=O)c2ccccc2)c1OC (stereo not given) | 0.319% (inactive)
O=C(Nc1ccccc1-c1nc2ccccc2[nH]c1=O)c1cccs1 | 0.926% (inactive)
Cc1cc(Nc2ccccc2)n(C(=O)c2ccc(N)cc2)n1 | 24% (active)
Cc1ccc(C(=O)COc2cccc(NC(=O)c3ccco3)c2)cc1 | 4.03% (inactive)
O=C(CN1CCN(c2ccc(O)cc2)CC1)Nc1ccc(-c2ccccc2)cc1 | -0.918% (inactive)
O=C1COc2ccc(S(=O)(=O)NCCc3ccc(Cl)cc3)cc2N1 | -8.47% (inactive)
Cc1ccc(-c2nnc(-n3nnc4ccccc43)c3ccccc23)cc1 | 9.11% (inactive)
COc1ccc(NC(=O)CNC(=O)Cc2ccccc2)cc1OC | -3.3% (inactive)
CCOc1ccccc1Nc1ccc(C(=O)O)cc1[N+](=O)[O-] | -4.22% (inactive)
C#CCN1C(=O)C(O)(CC(=O)c2cc(OC)ccc2OC)c2ccccc21 (stereo not given) | -0.954% (inactive)
Cc1ccc(C(=O)NNC(=O)c2cccs2)cc1 | 33.4% (active)
Cc1cc(=O)oc2cc(NC(=O)C3CC(=O)N(Cc4ccccc4)C3)ccc12 (stereo not given) | 5.63% (inactive)
COc1cc(SC)ccc1C(=O)Nc1nc(C)cs1 | -6.32% (inactive)
